From PubChem BioAssay AID2796 (The Scripps Research Institute Molecular Screening Center, 2010)
In all, about 320,000 compounds went through this assay and about 8,000 (2.5%) were called active. This excerpt belongs to a sample that is enriched for actives. Unmarked numbers belong to inactive results. Rule as the data show it: active = activation above about 47%; inactive = the rest.

The molecules below were run against Aryl hydrocarbon receptor (Homo sapiens) (UniProt P35869) (assay: AHR activators, primary screen, cell-based, luminescence, luciferase reporter, human (AID 2796;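 also: 0% = vehicle wells and 100% = reference agonist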)). Conditions: AHR-responsive luciferase reporter cells, at 5 µM, stronger effect = higher value.
Sequence of Aryl hydrocarbon receptor (Homo sapiens) (P35869 whole entry, looked up): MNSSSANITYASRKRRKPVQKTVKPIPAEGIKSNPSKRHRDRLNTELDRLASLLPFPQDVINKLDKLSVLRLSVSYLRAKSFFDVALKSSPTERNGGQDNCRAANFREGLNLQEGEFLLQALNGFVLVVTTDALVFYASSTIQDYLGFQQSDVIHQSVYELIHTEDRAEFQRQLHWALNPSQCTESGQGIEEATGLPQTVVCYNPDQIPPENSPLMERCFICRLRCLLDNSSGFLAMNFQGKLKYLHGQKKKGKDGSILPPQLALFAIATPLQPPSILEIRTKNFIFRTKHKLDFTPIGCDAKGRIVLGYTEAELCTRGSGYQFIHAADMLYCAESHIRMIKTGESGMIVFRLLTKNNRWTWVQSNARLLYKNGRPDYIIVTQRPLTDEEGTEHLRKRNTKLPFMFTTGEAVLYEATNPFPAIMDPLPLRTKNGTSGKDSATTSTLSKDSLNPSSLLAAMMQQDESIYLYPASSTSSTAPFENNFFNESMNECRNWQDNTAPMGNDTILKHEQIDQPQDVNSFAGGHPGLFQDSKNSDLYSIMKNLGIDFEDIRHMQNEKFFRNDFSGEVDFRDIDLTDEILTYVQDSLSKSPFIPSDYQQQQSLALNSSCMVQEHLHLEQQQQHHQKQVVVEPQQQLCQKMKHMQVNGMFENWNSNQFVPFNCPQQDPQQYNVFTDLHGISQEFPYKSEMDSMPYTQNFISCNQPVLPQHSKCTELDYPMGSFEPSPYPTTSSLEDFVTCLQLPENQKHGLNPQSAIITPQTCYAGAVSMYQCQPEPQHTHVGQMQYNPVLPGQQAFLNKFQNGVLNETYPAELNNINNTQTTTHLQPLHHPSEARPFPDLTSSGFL

Going from CCOC(=O)C1CCN(CC(=O)Nc2ccc(OC)c(S(=O)(=O)N3CCCCC3)c2)CC1 to O=C(COC(=O)COc1ccccc1F)Nc1cccc(S(=O)(=O)N2CCCCC2)c1, the activation rises from -1.58% to 0.3%.

First: O=C(NNC(=O)c1cccnc1)Nc1ccccc1
Second: NC(=O)c1oc2ccccc2c1NC(=O)Cc1ccccc1
The activation of the first is lower: -0.59% for the first, 0.99% for the second.

First: Cc1ccc(NC(=O)NCC(c2cccnc2)N2CCOCC2)cc1 (stereo not drawn)
Second: Cc1ccc(CN(Cc2cccnc2)C(=S)Nc2cc(Cl)ccc2C)cc1
The activation of the first is higher: 3.2% for the first, 2.1% for the second.

Compared with CCCNC(=S)NC1CC2CCCC(C1)N2CC(C)C (stereo not drawn), CCOC(=O)N1CCC(Nc2c(NCCCN3CCN(CC)CC3)c(=O)c2=O)CC1 is lower in activation: 2.13% for the first, 0.42% for the second.

Going from COC(=O)c1sccc1NC(=O)COc1ccc(Cl)cc1 to CCS(=O)(=O)c1ccc(O)c(NC(=O)COc2ccc(Cl)cc2)c1, the activation falls from 3.07% to -3.28%.

Compared with CC(C(=O)NCCc1ccc(S(N)(=O)=O)cc1)N1C(=O)CC(C)(C)Sc2ccccc21 (stereo not drawn), Cc1cccc(C)c1NC(=O)CNC(=O)c1c(C)nn(-c2ccccc2)c1C is lower in activation: 1.77% for the first, 0.83% for the second.

Compared with CN(c1ccccc1)c1ccc(/C=c2\s/c(=C(/C#N)C(=O)C(C)(C)C)n(Cc3ccco3)c2=O)cc1, Cc1ccc(S(=O)(=O)N(C)c2ccc(OCC(=O)OCC(=O)N(CC#N)c3ccccc3)cc2)cc1 is lower in activation: 0.79% for the first, -1.55% for the second.

Compared with Cc1csc(=Nc2ccccc2)n1CCO, Cn1c(Nc2cccc(Cl)c2)nc2ccccc21 is lower in activation: 4.51% for the first, -1.72% for the second.

Compared with Cc1c2cnn(CC(=O)NCc3ccccn3)c(=O)c2c(C)n1Cc1ccc(Cl)cc1, CSc1ncccc1C(=O)Nc1ccc(C)cn1 is lower in activation: 1.4% for the first, -0.65% for the second.

First: COc1ccc(OC)c(-c2csc(NC(=O)COC(=O)C3CC3)n2)c1
Second: COc1ccc(OC)c(-c2csc(NC(=O)C3=NNC(=O)CC3)n2)c1
The activation of the first is lower: -1.02% for the first, 12.8% for the second.

Compared with COc1ccccc1C1=CC(=O)CCC1, N#CC(=C1CCCC1)c1nc(-c2ccc(Cl)cc2)cs1 is higher in activation: 0.36% for the first, 4.95% for the second.

Going from COc1ccc(NC(=O)CNc2cc(S(=O)(=O)N3CCOCC3)ccc2N2CCOCC2)c(OC)c1 to CN(C)S(=O)(=O)c1ccc2oc(SCC(=O)Nc3ccccc3F)nc2c1, the activation rises from -1.67% to 10.3%.

First: O=c1ccnc(Nc2ccc(Cl)cc2)[nH]1
Second: COc1ccc(Nc2nc(-c3cccnc3)nc3ccccc23)cn1
The activation of the first is higher: 2.65% for the first, -0.65% for the second.

Going from COc1cc(C2OC(c3cc(OC)c(OC)c(OC)c3)C(C)C2C)cc(OC)c1OC (stereo not drawn) to COc1cc(C#Cc2ccc3cc(CCCO)oc(=O)c3c2)cc(OC)c1, the activation falls from 3.59% to 1.38%.

Going from Cn1c(=O)c2c(ncn2CC(COCc2ccccc2Cl)OCc2ccccc2Cl)n(C)c1=O (stereo not drawn) to CC(Sc1nnc(COc2ccccc2)n1-c1ccccc1)C(=O)O (stereo not drawn), the activation falls from 0.3% to -2.4%.

First: Fc1ccc(-c2csc(-c3ccc(C4SCCS4)cc3)n2)cc1F
Second: Cc1ccc2nc(C)cc(N/N=C/c3ccc(F)cc3)c2c1
The activation of the first is higher: 27.6% for the first, 10.9% for the second.

First: CCOC(=O)C1CCN(Cc2nnc(-c3cccc(Br)c3)o2)CC1
Second: CCOC(=O)C1CCN(c2ncnc3c2c(-c2ccccc2)cn3-c2ccc(C)cc2)CC1
The activation of the first is higher: 1.14% for the first, -0.73% for the second.

Compared with COc1cc(OC)cc(C(=O)NCC(=O)N2CCCCCCC2)c1, CSc1ncccc1C(=O)NC1CCCCCC1 is lower in activation: 17.3% for the first, -0.02% for the second.

In the case of Cc1ccc(SC(CC(=O)c2ccc(C(C)(C)C)cc2)C(=O)O)cc1 (stereo not drawn), the activation is reported as -1.16%.

For Cc1ccc(NC(=O)Nc2cccnc2)cc1, the activation was 83.7% (active).
O=C(COc1ccc(Cl)cc1)Nc1ccccc1CO was tested, and the activation was 62.6% (active).
With Cc1cs/c(=N\N=C\c2ccc(O)cc2)n1Cc1ccco1 the activation was 59.4% (active).
For COc1ccc(OC)c(-c2csc(-c3cccs3)n2)c1, the activation was 121% (active).
Clc1ccc(Nc2ccc3ccccc3n2)cc1 was tested, and the activation was 73.6% (active).
In the case of Clc1ccc(-c2csc(-c3ccncc3)n2)cc1, the activation is reported as 63.4% (active).
In the case of CCOC(=O)C1CCN(c2ncnc3c2oc2ccc(Br)cc23)CC1, the activation is reported as 66.9% (active).
CSc1ncccc1C(=O)Nc1nc2ccc(F)cc2s1 was tested, and the activation was 79.2% (active).
For Fc1ccc(/C=N/Nc2nc(-c3cccnc3)nc3ccccc23)cc1, the activation was 69.7% (active).
For CC(C)C(=O)Nc1ccc2c(c1)oc1ccccc12, the activation was 60.8% (active).
For CC(C)C(=O)Nc1c(C(=O)c2ccc(F)cc2)oc2ccccc12, the activation was 132% (active).
